Compound activity from PubChem BioAssay.
Compounds with a hit are over-represented: about 6.8% of the library has one in this group of screens.
KB-3-1 tox: qHTS assay for MDR1-selective chemotherapeutics: Primary screen using the parental adenocarcinoma cell KB-3-1; AID 1347075, 2019; Potency, µM (doses to about 46.1 µM), most hits filed as cytotoxic; 1.4% of 400,000 active; KB-3-1 viability, CellTiter-Glo ATP luminescence, 72 h; note: % is set by controls: 0 for no effect and ±100 for the full control effect; nearly all actives have a fitted effect of over 60% in size
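Luminescent ATP read-out (CellTiter-Glo) measures survival of drug-naive KB-3-1 cells after 72 h compound exposure at 37 °C. Titration series was screened from lowest to highest concentration, with DMSO vehicle plates as background controls.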
KB-V1 cytotox: qHTS assay for MDR1-selective chemotherapeutics: Primary screen using the drug-selected MDR subline cells KB-V1. Potency, µM (series often up to 46.1 µM), most hits filed as cytotoxic. KB-V1 MDR cells viability, CellTiter-Glo, 72 h. 3.4% of 400,000 active; note: % is set by controls: 0 for no effect and ±100 for the full control effect; nearly all actives have a fitted effect of over 60% in size
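KB-V1 cells (P-gp-expressing MDR subline of KB-3-1) in phenol-red-free DMEM with 10% FBS were exposed to library compounds over a concentration series for 72 h at 37 degrees C. Viability read by CellTiter-Glo luminescence; concentration-effect curves fitted after normalization.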
SW480 rerep: A quantitative high throughput screen for small molecules that induce DNA re-replication in SW480 colon adenocarcinoma cells. AID 624297, 2012. 1.8% of 340,000 active. Potency, µM (series often up to 46.1 µM), inactives show at the highest dose re-replication activation, actives largely listed as activators. SW480 DNA re-replication, Hoechst DNA content imaging, 48 h; note: % of control where 0% means no effect; nearly all actives have a fitted effect of over 55% in size
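Cells (250 per well) received 23 nL compound or DMSO by pin tool and were kept 48 hr at 37 C, 5% CO2. Nuclei were then stained with Hoechst for 40 min and scanned for DNA content.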
PTAP TSG101 blk: qHTS Assay for Iinhibitors of HIV-1 Budding by Blocking the Interaction of PTAP/TSG101; Fluorescence polarization, FITC-PTAP peptide / Tsg101 binding; Potency, µM (highest dose often 115 µM), without a hit: at the highest dose activity change, negative = inhibition, most hits filed as inhibitors; 340,000 tested, under 10 active; active = well fitted inhibition curve with a large enough effect in the main read-out, with a control signal flat, not every such curve was filed as active; inconclusive = small, poorly fitted or top-dose-only effect, or effect the other way, or a change in a side signal; inactive = no such curve, though single readings can be large or run the other way; note: % of control where 0% means no effect
Target sequence (Q99816 whole entry, looked up): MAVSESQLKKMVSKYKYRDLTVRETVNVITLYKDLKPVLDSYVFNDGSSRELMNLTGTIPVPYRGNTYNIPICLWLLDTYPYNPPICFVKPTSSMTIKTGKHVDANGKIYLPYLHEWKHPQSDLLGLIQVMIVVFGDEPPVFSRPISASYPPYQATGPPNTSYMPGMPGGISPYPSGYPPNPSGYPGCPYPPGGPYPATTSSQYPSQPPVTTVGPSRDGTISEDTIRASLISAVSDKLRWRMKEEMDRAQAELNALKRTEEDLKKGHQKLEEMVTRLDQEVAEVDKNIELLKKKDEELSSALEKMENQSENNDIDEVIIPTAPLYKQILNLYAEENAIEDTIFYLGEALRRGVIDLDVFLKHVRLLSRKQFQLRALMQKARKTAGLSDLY
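Compounds were pin-transferred onto Tsg101 binding domain (10 uM final) in HEPES pH 7.5 buffer, then FITC-PTAP peptide was added at 50 nM final. After 20 min at RT, polarization reported peptide displacement across a qHTS concentration series.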
PINK1 modulator: A Quantitative High throughput Screen to Identify Chemical Modulators of PINK1 Expression. PINK1 immunofluorescence, high-content cytometry, 24 h. Potency, µM (titrated, usually from 76.6 µM), for the others: top-dose activation (PINK1 increase), usual class: activators. 0.2% of 410,000 active. AID 624263, 2012; active = well fitted activation curve with a large enough effect; inconclusive = small, poorly fitted or top-dose-only effect; cell line not stated here; note: % of control where 0% means no effect; nearly all actives have a fitted effect of over 65% in size
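Measures PINK1 amount and localization on or inside mitochondria by immunofluorescence. Stable cells get compounds at 5 concentrations for 24 hours before fixation and staining; CCCP controls included.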
MCF10A rerep: A quantitative high throughput screen for small molecules that induce DNA re-replication in MCF 10a normal breast cells; MCF 10A DNA re-replication, Hoechst nuclear intensity, 48 h; Potency, µM (doses to about 46.1 µM), without a hit: top-dose activity, positive = re-replication, most hits filed as activators; 2.9% of 350,000 active; note: % of control where 0% means no effect; nearly all actives have a fitted effect of over 50% in size
Starred values were filed as active, the others as inactive; i = inactive; ? = inconclusive; / = no result shown; ! = not active in a repeat; [ ] = another dose, or the depositor's remark. Unless noted, calls come from the whole dose curve; as a rule, active = well fitted curve in the direction sought with a large enough effect; inconclusive = small, poorly fitted or top-dose-only effect, or another doubt; inactive = no such curve, though single readings can be large; an effect the other way counts as inactive or inconclusive. Potency is the fitted concentration of half-maximal effect.

SMILES	KB-3-1 tox	KB-V1 cytotox	SW480 rerep	PTAP TSG101 blk	PINK1 modulator	MCF10A rerep
COc1ccc(C2CC(c3ccccc3)=NN2c2ccccc2)c(C(=O)O)c1OC (stereo not given)	i	i	?	-2.1%	-1.7%	18.4µM*
Cc1cccc(Nc2nc(N)c([N+](=O)[O-])c(N3CC(C)CC(C)C3)n2)c1 (stereo not given)	?	20.6µM*	?	-5.4%	-4.1%	26.2%
COC1=C(C)C(=O)C2=C(C1=O)C1C3CC4=C(C(=O)C(OC)=C(C)C4=O)C(CNC(=O)C(C)=O)N3C(C#N)C(C2)N1C (stereo not given)	0.103µM*	2.31µM*	?	-4.4%	-6.2%	?
Cc1csc(NC(=O)C2CCN(S(=O)(=O)c3ccccc3F)CC2)n1	i	14.6µM*	1.7%	0.6%	-0.1%	-13.0%
O=C(CNC(=O)OCc1ccccc1)NC1CCCCCCC1	i	18.4µM*	-172.5%	-2.6%	1.9%	-69.0%
COc1ccc(CCNC(=O)c2nnn(-c3cc(C)cc(C)c3)c2N)cc1OC	i	?	?	-3.5%	8.1%[38.3 µM]	4.5%
Cc1cccc(-n2c(SCC(=O)NCc3ccc4c(c3)OCO4)nc3ccccc3c2=O)c1	i	i	?	-1.9%	3.4%	18.5%
Cc1cc(=O)[nH]c(N/N=C/c2ccccn2)n1	?	?	4.11µM*	0.4%	1.0%	?
O=C(CCSCCc1ccccn1)Nc1ccccc1C(F)(F)F	i	i	/	/	-0.1%	/
O=C(CN1Cc2ccccc2OC(c2ccsc2)C1)N1CCC(c2nc3ccccc3[nH]2)CC1 (stereo not given)	/	/	/	/	1.6%	/
CC1CC/C(=C\c2ccc3c(c2)OCO3)C(=O)/C1=C/c1ccc2c(c1)OCO2 (stereo not given)	25.9µM*	i	?	2.7%	-3.4%	7.31µM*
COc1ccc(-c2c(-c3ccc(O)cc3O)n[nH]c2C(F)(F)F)cc1	i	i	11.6µM*	-3.3%	1.8%	?
c1ccc(Cn2ncc3c(NCc4ccco4)ncnc32)cc1	i	i	4.9%	-0.9%	8.1%[38.3 µM]	-6.1%
CCOc1nc(NCCC2=CCCCC2)nc(N2CCOCC2)n1	i	i	23.1µM*	1.1%	2.6%[38.3 µM]	20.6µM*
N#Cc1c(N2CCCCC2)nc(N)c2c(N)nc3c(c12)CC(c1ccccc1)O3 (stereo not given)	i	?	-7.2%[9.22 µM]	-3.0%	-1.7%	?
CCOc1ccccc1N(CC)C(=O)c1cc2c(=O)[nH]c3ccc(C)cc3c2s1	i	i	/	/	1.7%	/
O=C(Cn1cnc2c(cnn2-c2ccc(F)cc2)c1=O)N1CCN(c2ccccc2F)CC1	i	3.66µM*	0.8%	-0.6%	2.4%[38.3 µM]	-0.3%
CN(CC(=O)Nc1cccc(F)c1)C(=O)c1cc(-c2cccs2)nn1-c1ccccc1	i	?	4.9%	2.5%	-1.6%	?
O=C1N=C(N2CCCCC2)S/C1=C/C1=Cc2ccccc2OC1	i	i	22.9%	-1.5%	1.2%	18.4µM*
COc1ccc(CN(Cc2ccco2)c2cnc(S(C)(=O)=O)nc2C(=O)Nc2ccc(F)cc2)cc1	i	i	/	/	-2.3%	/
CCc1ccccc1NC(=O)CN1CCN(C(=O)CNC(=O)c2ccc(-c3ccccc3)cc2)CC1	i	?	61.5%	-4.3%	3.8%	5.8µM*
CCC(c1nnnn1-c1ccc2c(c1)OCCO2)N1CCN(C/C=C/c2ccccc2)CC1 (stereo not given)	i	8.2µM*	/	/	-1.1%	/
Cc1cccc(OCC(=O)N/N=C/c2ccc3c(c2)OCO3)c1	i	i	4.4%	-1.4%	-1.6%	-47.5%
Cc1ccc(-c2cc3c(n2-c2ccc(F)cc2)CC(C)(C)CC3=O)cc1	i	i	/	/	-1.7%	/
CCOC(=O)Cc1nnc(NC(=O)CSc2nncn2C)s1	i	i	?	-4.4%	/	6.51µM*
SMILES	KB-3-1 tox	KB-V1 cytotox	SW480 rerep	PTAP TSG101 blk	PINK1 modulator	MCF10A rerep
Cc1ccc(C)c(NC(=O)C2CCCN(S(=O)(=O)c3cccc4nsnc34)C2)c1 (stereo not given)	i	i	/	/	-0.5%	/
O=C(O)CCCCCCCCc1cn(Cc2ccc(C(=O)c3ccccc3)cc2)nn1	4.61µM*!	9.2µM*!	5.8µM*	-3.0%	3.9%	?
O=[N+]([O-])c1ccc(N/N=C/c2c[nH]c3ccccc23)c(S(=O)(=O)Nc2ccc(Cl)cc2)c1	?	?	20.6µM*	9.2%	?	?
O=S(=O)(Nc1cccc(-c2ccc(N3CCCCCC3)nn2)c1)c1ccc(F)cc1	?	i	?	0.1%	-0.3%	14.6µM*
CN(Cc1cn[nH]c1-c1ccc2c(c1)OCO2)C1CCOCC1	i	i	-1.2%	-3.6%	2.1%	1.3%
COc1cc(=O)n2c(c1C(=O)NC(C)c1ccco1)CCN(Cc1ccccc1C(F)(F)F)CC2 (stereo not given)	/	/	/	/	-0.3%	/
O=C(CSc1nc2ncc(Cl)cc2[nH]1)c1c[nH]c2ccccc12	i	i	24.8%	-4.2%	24.3%	23.1µM*
CCn1nc(C(=O)Nc2nc(-c3ccccn3)cs2)c2ccccc2c1=O	i	i	-1.0%	-3.7%	3.1%	9.8%
COc1cc(NC(=O)CCc2c(C)nc3c4c(C)cc(C)nc4nn3c2C)cc(OC)c1	i	i	/	/	8.2%	/
CC(C)(C)c1csc(NC(=O)Cc2ccc(S(=O)(=O)N3CCOCC3)s2)n1	i	?	-17.2%	-1.8%	10.0%	15.3%
c1ccc(CNc2nc(N3CCN(Cc4ccccc4)CC3)nc3ccccc23)cc1	?	23.1µM*	?	0.5%	-0.9%	7.31µM*
CCOC(=O)c1ccc(NC(=O)CSc2cn(CC(=O)N3CCCC3)c3ccccc23)cc1	/	/	/	/	0.0%	/
CC1(C)Cc2c(C#N)c(N3CCN(C(=O)c4ccccc4)CC3)nc(Cc3ccccc3)c2CO1	?	18.4µM*	7.4%	-0.5%	-2.1%	3.3%
O=C(C[n+]1ccccc1)NNc1ccccc1	6.51µM*	i	1.9%	/	2.7%	19.1%
